These results are taken from PubChem BioAssay (NCATS).

The nature of the test: qHTS drug screen for cell cycle checkpoint inhibitors in PARPi-resistant BRCA-mutant ovarian cancer cell lines. (AID 1963452). As to conditions: PEO1/OlaR viability, CellTiter-Glo luminescence, 96 h, stronger effect = lower value. From the text:
Women's Malignancies Branch, Center for Cancer Research (CCR),
National Cancer Institute (NCI), National Institutes of Health (NIH), Bethesda, MD
Poly (ADP-ribose) polymerase inhibitors (PARPis) have changed the treatment paradigm in breast cancer gene (BRCA) - mutant high-grade serous ovarian carcinoma (HGSC). However, most patients eventually develop resistance to PARPis, highlighting an unmet need for improved therapeutic strategies. Using high-throughput drug screens, we identified ataxia telangiectasia and rad3-related protein/checkpoint kinase 1 (CHK1) pathway inhibitors as cytotoxic and further validated the activity of the CHK1 inhibitor (CHK1i) prexasertib in PARPi-sensitive and -resistant BRCA-mutant HGSC cells and xenograft mouse models. CHK1i monotherapy induced DNA damage, apoptosis, and tumor size reduction. We then conducted a phase 2 study (NCT02203513) of prexasertib in patients with BRCA-mutant HGSC. The treatment was well tolerated but yielded an objective response rate of 6% (1 of 17; one partial response) in patients with previous PARPi treatment. […] BRCA reversion mutation in previously PARPi-treated BRCA-mutant patients was not associated with resistance to CHK1i.
Among others, 1082 oncology drugs, both approved and investigational, were prioritized based on their status in clinical trial development. […] Drugs with average Z-AUC values less than -1.0 in all three cell lines were classified as "hits" resulting in 151 oncology drug hits. The screen also confirmed cross-resistance between olaparib and other PARPis (rucaparib, niraparib, and talazoparib) in PARPi-resistant PEO1/OlaR and PEO4.
[1] G. L. Lin, K. M. Wilson, M. Ceribelli, B. Z. Stanton, P. J. Woo, S. Kreimer, E. Y. Qin, X. Zhang, J. Lennon, S. Nagaraja, P. J. Morris, M. Quezada, S. M. Gillespie, D. Y. Duveau, A. M. Michalowski, P. Shinn, R. Guha, M. Ferrer, C. Klumpp-Thomas, S. Michael, C. McKnight, P. Minhas, Z. Itkin, E. H. Raabe, L. Chen, R. Ghanem, A. C. Geraghty, L. Ni, K. I. Andreasson, N. A. Vitanza, K. E.Warren, C. J. Thomas, M. Monje, Therapeutic strategies for diffuse midline glioma from high-throughput combination drug screening. Sci. Transl. Med. 11, (2019).
[2] T. M. Yamamoto, A. McMellen, Z. L. Watson, J. Aguilera, R. Ferguson, E. Nurmemmedov, T. Thakar, G. L. Moldovan, H. Kim, D. M. Cittelly, A. M. Joglar, E. P. Brennecke, H. Wilson, K. Behbakht, M. J. Sikora, B. G. Bitler, Activation of Wnt signaling promotes olaparib resistant ovarian cancer. Mol. Carcinog. 58, 1770 - 1782 (2019).
PROTOCOL TABLE (as described by Inglese J, Shamu CE and Guy RK. 2007)
SEQUENCE No. (e.g., 1, 2, 3, etc.); […] (e.g., Cells, Incubation, Reagent, etc.); VALUE; DESCRIPTION.
1; Compounds; 20nL; 1536-well white tissue culture-treated plates.
2; Cells; 5 uL; PEO1, PEO4, and PEO1/OlaR cells at 600 cells per well.
3; Incubation; 96 hr; 37C, 95% humidity, 5% CO2.
4; Reagent; 3 uL; CellTiter-Glo (Promega).
5; Incubation; 15 min; room temperature.
6; Detection; Luminescence, PHERAstar (BMG Labtech) plate reader.
NOTES (numbers refer to Sequence numbers above)
1. MIPE 5.0 compounds were acoustically dispensed by Echo Acoustic Liquid Handler (Beckman Coulter Life Sciences). Each compound was plated at an 11-point concentration range with 1:3 dilution. Bortezomib, a proteasome inhibitor (final concentration, 20 uM), was used as a positive.
2. PEO1, PEO4, and PEO1/OlaR were trypsinized and dispensed in 5 uLof growth medium using a Multidrop Combi dispenser at a density of 600 cells per well to allow compounds to be present during the exponential growth phase.
3. Plates were incubated for 96 hours at standard incubator conditions and covered by a stainless steel gasketed lid to prevent evaporation.
4. Three microliters of CellTiter-Glo (Promega) were added to each well.
5. Plates were incubated at room temperature for 15 min with a stainless-steel lid in place.
6. Luminescence readings were taken using PHERAstar (BMG Labtech). […]
(In general: qHTS replaces the single test concentration by a dilution series.)

Where [1] appears, read: measured here: PEO1 parental Z-AUC.

The source made the active and inactive calls. Calls come from the whole dose curve.

With `C=CC(=O)Nc1cccc(Nc2nc(Nc3ccc(N4CCN(C(C)=O)CC4)cc3OC)ncc2C(F)(F)F)c1`, the Z-AUC was -0.226 (inactive). Besides, the Z-AUC under setting [1] stood at 0.717. Besides, the Z-AUC (measured here: PEO4 Z-AUC) was -0.058.
For `NC(=O)[C@H]1CCS[C@@H]2C[C@]3(CCCN3C(=O)Cc3ccc(NC(=O)COc4ccc(Cl)cc4Cl)cc3)C(=O)N12`, in that order: -0.482 (inactive), 0.014 and 0.0247.
Take `Cc1c(F)cc(C(=O)NC2CC2)cc1-c1c(F)cn2c(C(C)(C)C)nnc2c1F`: the Z-AUC was 0.645 (inactive). For the same compound, the Z-AUC under setting [1] stood at 0.963. Further, under “measured here: PEO4 Z-AUC”, the Z-AUC stood at 1.81.
For `COc1c(Nc2ncc(Cl)c(N[C@H]3[C@@H](C(N)=O)[C@@H]4C=C[C@H]3C4)n2)ccc2c1CC[C@@H](N1CCOCC1)CC2`, the Z-AUC is 0.583 (inactive). In addition, the Z-AUC under setting [1] is 0.18. Under “measured here: PEO4 Z-AUC”, the Z-AUC came to 0.103.
For the compound `c1cn2cc(-c3ccc4cn[nH]c4c3)nc(Nc3ccc(N4CCOCC4)cc3)c2n1`, the Z-AUC is -0.306 (inactive). Under setting [1], the Z-AUC is -0.0182. The Z-AUC (measured here: PEO4 Z-AUC) worked out at 0.447.
Take `COCCOc1ccc(N2CCN(CCn3ncc4c3nc(N)n3nc(-c5ccco5)nc43)CC2)cc1`: the Z-AUC is -0.648 (inactive). In addition, the Z-AUC under setting [1] is -0.346. Further, under “measured here: PEO4 Z-AUC”, the Z-AUC was -0.723.
For the compound `C[C@H](Nc1ncnc2nc[nH]c12)c1cc2ccc(F)cc2nc1-c1ccccn1`, the Z-AUC was -0.541 (inactive). In addition, under setting [1], the Z-AUC is -0.257. In addition, the Z-AUC (measured here: PEO4 Z-AUC) worked out at 0.432.
`COCCOc1cnc2ccn([C@H](C)c3nnc4c(F)cc(-c5cnn(C)c5)cn34)c(=O)c2c1`: the Z-AUC is 1.14 (inactive). Also, the Z-AUC under setting [1] was 0.929. For the same compound, the Z-AUC (measured here: PEO4 Z-AUC) was determined as 1.44.
For `CCCN1CCN(c2ccc(C(=O)NC3(C(=O)NCC#N)CCCCC3)cc2)CC1`, in that order: 0.959 (inactive), 0.728 and 0.558.
The corresponding values for `O=C(NOCC(O)CO)c1ccc(F)c(F)c1Nc1ccc(I)cc1F` (configuration not stated) are -1.69 (inactive), -1.32 and -0.907.
Take `COc1cc2ncnc(Nc3cccc(Cl)c3F)c2cc1OC(=O)N1CCN(C)C[C@H]1C`: the Z-AUC was -0.739 (inactive). The Z-AUC under setting [1] is -1.08. The Z-AUC (measured here: PEO4 Z-AUC) is -1.14.
For `Cc1[nH]nc(C(F)(F)F)c1Cc1sc2c(c1C(=O)N1C[C@](C)(O)CO1)c(=O)n(C)c(=O)n2C(C)C`, in that order: 0.988 (inactive), 0.611 and 0.623.
Take `COCCN1CCN(Cc2ccc(-c3n[nH]c4c3C(=O)c3c(NC(=O)NN5CCOCC5)cccc3-4)cc2)CC1`: the Z-AUC is 0.43 (inactive). Moreover, under setting [1], the Z-AUC is 0.701. Further, the Z-AUC (measured here: PEO4 Z-AUC) turned out to be 0.00286.
The corresponding values for `Cc1nc([C@](C)(O)CO)sc1-c1cnc(N)c(O[C@H](C)c2cc(F)ccc2-n2nccn2)c1` are 1.59 (inactive), 0.437 and -0.14.
